Most compounds without a hit are left out; they make up all but 2.6% or so of the library.
IDE inh – cellular human IDE inhibition | P14735 | HEK cells, FAbetaB cleavage, fluorescence polarization | inhibition, % at 5.59 µM | 320,000 tested, 0.41% active | AID 434962;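 active = percent inhibition above the average of all tested compounds plus 3 SD, set per screening campaign, cut at about 16% in these data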;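 also: IDE supplied by intact live HEK cells; FP after avidin binding of uncleaved biotin substrate so inhibition keeps polarization high; 0% = DMSO wells and 100% = 60 µM reference IDE inhibitor Ii1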
CRFBP-R2 agonist – agonists of human CRF-binding protein/CRF-R2 receptor complex. HEK293 CRF-R2/CRF-BP, calcium dye fluorescence (FLIPR); percent of saturating CRF peptide response. activation, % at 13.2 µM. 350,000 tested, 0.46% active;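 active = activation of at least 50%, plus an integration ratio under a set limit after plate pattern correction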;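 also: plate controls were neutral control wells without compound for no effect and CRF at EC100 for full effect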
Myeloid diff 2 – compounds promoting myeloid differentiation. ER-HoxA9 myeloid progenitors, lysozyme-GFP differentiation, flow cytometry. calls only at 10 µM. 360,000 tested, 1% active. AID 624256;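 active = normalized GFP-positive differentiation at or above the plate's own cutoff, the solvent-only control mean plus 3 SD; inconclusive = no clear call, values can overlap the other calls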;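 also: cells exposed to compound for four days before flow analysis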
TPT1 inh – blocks Candida albicans tRNA 2'-phosphotransferase; inhibition, % at 5 µM; recombinant caTPT1, FP RNA substrate dephosphorylation; 300,000 tested, 0.81% active;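 active = inhibition above the mean of all tested compounds plus 3 SD, set per screening campaign, cut at about 24% in these data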;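 also: plate controls were DMSO alone for no effect and ferristatin control at 100 nM for full effect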
CRFR2-BP antag – blocks CRF-induced signaling of the CRF-BP/CRF-R2 complex. HEK293 CRF-R2/CRF-BP, CRF-induced calcium fluorescence. inhibition, % at 11.8 µM. 350,000 tested, 0.59% active;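 active = inhibition of the ligand-induced calcium signal above about 50% at the single tested concentration, limit read from the data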
IDE cell activ – IDE (human) activation, cell-based; P14735; HEK cells, FAbeta-B cleavage, fluorescence polarization; 0% vehicle, 100% cell-free pure enzyme wells; activation, % at 5.96 µM; 340,000 tested, 0.073% active; AID 493087;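 active = activation above the mean of all tested compounds plus 3 SD, set per screening campaign, cut at about 17% in these data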
TPT1 inh confirm – confirmation of Candida albicans TPT1 inhibitors; AID 2149; inhibition, % at 5 µM; 2,400 tested, 74% active; recombinant caTPT1, fluorescence polarization, RNase T1 coupled; shares compounds with TPT1 inh;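 active = inhibition above the primary screen limit, the mean inhibition of all tested compounds plus 3 SD, cut at about 25% in these data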
RNase T1 counter – counter-screen for TPT1 inhibitors: inhibitors of Aspergillus oryzae RNase T1; RNase T1 cleavage, fluorescence polarization, 1536-well; 2,400 tested, 83% active; shares compounds with TPT1 inh; inhibition, % at 5 µM;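 active = inhibition above the solvent-only control well mean plus 3 SD, limit set per screening run, cut at about 23% in these data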;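 also: plate controls were DMSO wells with enzyme for no effect and wells without RNase T1 for full effect; inhibitors block cleavage so intact labeled substrate keeps polarization high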
Target sequence (P00651 whole entry, looked up): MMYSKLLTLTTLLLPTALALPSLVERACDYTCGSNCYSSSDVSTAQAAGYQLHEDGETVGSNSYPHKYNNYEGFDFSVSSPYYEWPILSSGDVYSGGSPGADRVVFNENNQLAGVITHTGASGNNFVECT
An asterisk follows results filed as active; i = inactive; u = inconclusive; x = no result shown; + = active, no number.

SMILES | IDE inh | CRFBP-R2 agonist | Myeloid diff 2 | TPT1 inh | CRFR2-BP antag | IDE cell activ | TPT1 inh confirm | RNase T1 counter
COc1ccccc1OC(=O)Nc1ccc(Cl)cc1 | 7 | 1 | i | 41* | -4 | 4 | 4 | 6
COc1cccc2cc(C(=O)C3=C(O)C(=O)N(c4cc(C)on4)C3c3cccs3)oc12 (stereo not given) | 8 | 34 | i | 31* | -14 | 1 | 23 | 36*
COc1ccc(/C=C/C=C2\NC(=S)NC2=O)cc1 | 5 | 2 | + | 28* | -13 | 4 | 19 | 32*
CCN(CC)c1ccc(/C=C(\C#N)C(N)=O)cc1 | x | 2 | i | x | -7 | -2 | x | x
Cc1ccc(S(=O)(=O)N2CCCC2)cc1C(=O)Nc1ccc(-n2cnnn2)cc1 | -1 | -1 | i | x | 0 | -2 | x | x
CC(C)c1ccc(C2C3CSCC=C3C(C#N)=C(N)C2(C#N)C#N)cc1 (stereo not given) | 13 | x | x | 36* | x | x | 38* | 48*
COc1ccc(/C=N\NC(=O)/C(=C\Nc2nccc(C)n2)NC(=O)c2ccccc2)cc1 | 13 | -2 | i | -2 | 18 | -1 | x | x
COCCCNC(=O)C[C@@H]1C[C@@]2(C(=O)OC)CC(C)(C)CC=C2N(Cc2ccc3c(c2)OCO3)C1=O | x | x | i | x | x | x | x | x
Cc1ccc(N/C=C/c2onc(C)c2[N+](=O)[O-])cc1 | -2 | 8 | i | 49* | -10 | 5 | 56* | 68*
Cc1cc(C)n2nc(SC(C)C(=O)N3CC(C)OC(C)C3)nc2n1 (stereo not given) | 1 | -2 | i | x | -9 | 2 | x | x
CCCCCCCCCCCCOC1OC(CO)C(O)C(O)C1NC(C)=O (stereo not given) | -7 | 3 | i | -4 | 32 | 4 | x | x
CC(=O)N1C(=O)C(=C2C=C(C)OC(C)=C2)c2ccccc21 | -3 | 42 | i | 27* | 6 | 1 | 72* | 55*
CN(CC(=O)NCCc1ccc(F)cc1)Cc1cccc(Cl)c1 | 5 | 1 | i | 1 | 5 | 3 | x | x
COC(=O)c1cccc(CSc2nc(-c3ccccc3)c(C#N)c(=O)[nH]2)c1 | -2 | -2 | i | 81* | 48 | 3 | 6 | 9
Cc1cc(Br)ccc1OCCN1CC(C)OC(C)C1 (stereo not given) | 4 | 2 | i | 48* | 10 | 4 | 10 | 12
COc1ccc(CCNC(=O)/C=C/c2ccco2)cc1OC | 0 | 0 | i | -1 | 2 | 2 | x | x
CCN(CC)c1ccc2cc(-c3nc4ccccc4n3C)c(=O)oc2c1 | 14 | 248* | u | 81* | -239 | -35 | 81* | 85*
Cc1ccc(/C=C2/C(=O)ON=C2c2ccccc2)o1 | 4 | 31 | i | 34* | -38 | -7 | 17 | 25*
CCC(Oc1ccccc1)C(=O)Nc1ccc(-c2nnc(-c3ccco3)o2)cc1 (stereo not given) | 6 | 1 | i | 71* | -37 | 1 | 1 | 6
O=C(COC(=O)CNC(=O)c1ccccc1F)Nc1ccc2c(c1)OCCO2 | -3 | -1 | i | 55* | -5 | 3 | 4 | 6
COc1ccc(N2CCN(C(=O)c3ccc(COc4ccc([N+](=O)[O-])cc4)o3)CC2)cc1 | x | 0 | i | x | 10 | 1 | x | x
COc1ccc(S(=O)(=O)N2CCOCC2)cc1NC(=O)CSc1n[nH]c(C(C)C)n1 | 1 | 2 | i | 0 | 3 | 7 | x | x
CCC(C)(C(=O)NC1CCCCC1)N(C(=O)Cc1cccs1)c1ccccc1 (stereo not given) | 10 | -3 | i | 68* | -34 | 3 | 3 | 8
CCOc1ccc(C2C(C#N)=C(N)SC(N)=C2C#N)cc1OCC | 10 | 7 | + | 126* | -28 | -13 | 132* | 128*
CCOC(=O)c1sc2cc([N+](=O)[O-])cc(SCC(C)C)c2c1N | 4 | 33 | + | 32* | -69 | 3 | 35* | 46*
SMILES | IDE inh | CRFBP-R2 agonist | Myeloid diff 2 | TPT1 inh | CRFR2-BP antag | IDE cell activ | TPT1 inh confirm | RNase T1 counter
Cc1ccc(S(=O)(=O)N(CC(=O)N2CCCCC2)c2cccc(C)c2)cc1 | 4 | 0 | i | -2 | -8 | 3 | x | x
Cn1ncc([N+](=O)[O-])c1C(=O)N/N=C/c1ccc(F)cc1 | 4 | -1 | i | -4 | -1 | 0 | x | x
Cc1ccc2cc3cc(C(=O)NCCCN4CCCC4=O)oc3nc2c1 | 3 | -2 | i | -3 | -5 | 4 | x | x
Cc1ccc(C(=O)OC(C(=O)O)C(OC(=O)c2ccc(C)cc2)C(=O)O)cc1 (stereo not given) | -1 | 1 | i | x | 3 | 3 | x | x
N#Cc1cc(NC(=O)c2ccc(F)cc2)c(=O)n2c1[nH]c1ccccc12 | -4 | x | x | 28* | x | x | 30* | 38*
CCc1ccc(N(CC(=O)NC(C)C)C(=O)CCC(=O)Nc2ccccn2)cc1 | 1 | 0 | x | 5 | 3 | 2 | x | x
O=c1c2ccccc2nc2n1CCN2 | -2 | 0 | i | -1 | 0 | 3 | x | x
COC(=O)[C@H]1[C@H]2C[C@@H]3c4[nH]c5cc(OC)ccc5c4CCN3C[C@H]2C[C@@H](OC(=O)c2ccc(N)cc2)[C@@H]1OC | 1 | 1 | + | 62* | -21 | 4 | 86* | 91*
COc1ccccc1Cc1c(-c2ccc(OC)c(OC)c2)nc2c3ccccc3ccn12 | x | x | i | x | x | x | x | x
Cc1c(-n2cc(C(=O)c3cc(Br)ccc3O)cc(C#N)c2=O)c(=O)n(-c2ccccc2)n1C | 14 | 40 | i | 37* | -7 | -14 | 24* | 32*
O=C(Nc1ccccc1)c1cn2ccccc2n1 | 0 | 1 | i | 0 | 35 | 3 | x | x
Cc1cc2oc3ccc(NCCCn4ccnc4)cc3c(=O)c2cc1C | 7 | 25 | i | 55* | -13 | -8 | 64* | 73*
O=C(CCc1nnc(CCc2c[nH]c3ccccc23)o1)NC1CCC1 | -6 | -1 | i | 3 | -10 | 6 | x | x
CC(C)(C)C(=O)Nc1sc2c(c1C#N)CCN(Cc1ccccc1)C2 | 1 | 162* | i | 39* | -146 | -5 | 62* | 67*
CC(c1ccccc1)n1cnc2ccccc2c1=O (stereo not given) | 1 | 2 | i | 2 | -10 | -1 | x | x
CCOc1ccccc1C(=O)Nc1nccs1 | 4 | -2 | i | 27* | 2 | 2 | 11 | 13
Cc1cc(C)nc(SCCC(=O)Nc2ccccc2)n1 | -5 | 2 | i | -2 | 16 | 3 | x | x

Screens: PubChem, several laboratories
